Experimental data taken from ChEMBL document CHEMBL4888484, “Replenishing the malaria drug discovery pipeline: Screening and hit evaluation of the MMV Hit Generation Library 1 (HGL1) against asexual blood stage Plasmodium falciparum ,using a nano luciferase reporter read-out” (2022).
About 540 (0.36%) of roughly 150,000 compounds showed an effect of 50% or more. This excerpt belongs to a sample that is enriched for strong results.

test system: Plasmodium falciparum; experiment: Primary screen in NF54 nanoGlo assay, in single point, at 2uM, 72h; a lower Z score goes with more inhibition; assay type: functional, Erythrocyte; details: timepoint 72 hour

Going from `O=C(Nc1cccc(Cl)c1)Nc1nnc2cccc(Cl)n12` to `CC=Cc1ccc(OCC(=O)Nc2cccc(NC(=O)Nc3ccccc3)c2)c(OC)c1`, the “% Inhibition” value rises from -18% to -7%.

Compared with `Cc1csc(NC(=O)c2cc(-c3ccccc3)on2)n1`, `Cc1cc(N2CC(OCc3ccccc3)C2)nc(Nc2cccc(O)c2)n1` is higher in “% Inhibition” value: -6% for the first, 91% for the second.

First: COc1cc2ccc1OCC(=O)N[C@@H](C)C(=O)N(C)CCCCN(C(=O)c1cc(Cl)cn1C)CCCNC2=O
Second: COc1cccc(CN2C(=O)N[C@@](C)(C3CCN(C(=O)c4cccnc4OC)CC3)C2=O)c1OC
The “% Inhibition” value of the first is lower: -24% for the first, 8% for the second.

Compared with `COCC1(CNC(=O)c2ccc(-c3ccncc3C)cc2)CCC1`, `COc1cc(C(=O)NCc2cccnc2)ccc1OCC(=O)Nc1cccc(C(F)(F)F)c1` is lower in “% Inhibition” value: 8% for the first, 3% for the second.

Compared with `Cn1cc(N2C[C@@H](C(=O)NCC=Cc3cccnc3)CCC2=O)cn1`, `O=C1CC(C(=O)N2CCCC2c2ccncc2)CN1c1ccccc1` (stereo not drawn) is lower in “% Inhibition” value: -4% for the first, -8% for the second.

First: Cn1c(C(=O)N2CC[C@H](N)C2)ccc1-c1cccc(Br)c1
Second: Cn1c(C(=O)N2CC[C@H](N)C2)ccc1-c1ccccc1Br
The “% Inhibition” value of the first is higher: 50% for the first, 0% for the second.

Going from `N[C@@H]1CCN(C(=O)c2cccnc2Oc2cccc(Br)c2)C1` to `O=C1CNC(C(=O)N2CCC[C@H]2c2ccncc2)=NN1c1ccccc1`, the “% Inhibition” value rises from -12% to 3%.

First: CC1(C2CC2)CCN(C(=O)c2csnn2)CC1
Second: Cc1nn(C)c(C)c1CC(=O)N1CCC2(CCC2)S(=O)(=O)CC1
The “% Inhibition” value of the first is higher: 2% for the first, -5% for the second.

Compared with `Cc1ccsc1CN(Cc1ccccc1)C(=O)CN(C(=O)C1CCCC1)C1CCCCC1`, `Cc1cccc(CN(CC2CCN(C3Cc4ccccc4C3)CC2)C[C@H]2CCCO2)n1` is higher in “% Inhibition” value: -2% for the first, -1% for the second.

Going from `CC(C)[C@H](NC(=O)c1cc(O)ccn1)C(=O)NC1CCCCC1` to `COc1ccc(CC(=O)N[C@H]2CCOC2)cc1OC`, the “% Inhibition” value rises from -5% to -1%.

Going from `COc1cc(C=C(C(=O)Nc2ccccc2F)C(=O)Nc2ccccc2F)ccc1OCC(=O)Nc1cccc(C(F)(F)F)c1` to `Cc1ccc(C)c(Cn2c(C(=O)Nc3ccccc3)cc3cc(NC(=O)c4ccco4)ccc32)c1`, the “% Inhibition” value falls from 80% to 2%.

Going from `Cc1cc(NCc2csc(N(C)C)n2)nc(Nc2cccc(O)c2)n1` to `CCO[C@H]1CN(C)C[C@@H]1Nc1cc(C)nc(Nc2cccc(O)c2)n1`, the “% Inhibition” value falls from -3% to -6%.

Compared with `Cc1cc(N2C[C@H]3CC[C@@H](C2)[C@H]3N(C)C)nc(Nc2cccc(O)c2)n1`, `Cc1cc(N2CCOC[C@@H](O)C2)nc(Nc2cccc(O)c2)n1` is lower in “% Inhibition” value: 77% for the first, -4% for the second.

Compared with `O=C(c1nc2ccccc2[nH]1)N1CCN(c2ccccc2F)CC1`, `COc1ccc(-c2nn(-c3ccccc3F)cc2CN2CCOCC2)cc1` is lower in “% Inhibition” value: -1% for the first, -19% for the second.

First: CCn1cc(-c2n[nH]cc2C(=O)N2CCN(CC(C)C)C(=O)C2)cn1
Second: COc1nc(NCC2CCN(CC(C)C)CC2)ncc1F
The “% Inhibition” value of the first is higher: 3% for the first, -2% for the second.

Going from `COc1ccc(S(=O)(=O)N2CCOC[C@H](Oc3ccccc3)C2)cc1` to `COc1ccc(-[n+]2c(-c3ccccc3)cn3c2CCC3)cc1`, the “% Inhibition” value rises from 31% to 79%.

Going from `CCc1cnccc1NC(=O)CCCC1CCOCC1` to `CCN(Cc1csc(C)n1)C[C@H]1CCCCO1`, the “% Inhibition” value rises from -3% to 2%.

First: C[C@]1(c2cnccn2)NC(=O)N(Cc2cc(F)ccc2OC(F)F)C1=O
Second: COc1ccc(OC)c(CNc2cc[nH]n2)c1
The “% Inhibition” value of the first is higher: -4% for the first, -5% for the second.

Compared with `CC(C)c1ocnc1C(=O)NC[C@H]1[C@H](c2ccccc2)C1(F)F`, `COc1ccc2[nH]c3c(c2c1)CCN(C(=O)c1ccc(C)c(C)c1)[C@H]3COCc1ccccc1` is higher in “% Inhibition” value: -3% for the first, 0% for the second.

First: COc1ccc2[nH]c3c(c2c1)CCN(C(=O)c1ccc(C)c(C)c1)[C@@H]3c1ccccc1OC
Second: COc1ccc2[nH]c3c(c2c1)CCN(C(=O)c1cc(Cl)cc(Cl)c1)[C@@H]3c1ccccc1OC
The “% Inhibition” value of the first is higher: 84% for the first, -11% for the second.

Compared with `Cc1cccc(CN(Cc2cccc(C)n2)C[C@H]2CCCCO2)n1`, `COc1ccc(-c2cn3c(n2)CCC3)cc1` is lower in “% Inhibition” value: 90% for the first, -5% for the second.

Compared with `COc1nc(NC[C@H]2CCCN2C(C)C)ncc1F`, `COc1nc(NCC[C@H]2CCCCN2C)ncc1F` is lower in “% Inhibition” value: 64% for the first, 3% for the second.

Compared with `Cc1ccc(NS(=O)(=O)c2cc(-c3nc(C)c(C)s3)sc2C)c(C)c1`, `CN(C)c1noc(CN2CCc3ccc(F)cc3C2)n1` is higher in “% Inhibition” value: -5% for the first, 51% for the second.

First: CC1CCN(C(=O)[C@H]2CCc3ncc(-c4ccc(F)cc4)n3C2)CC1
Second: NC(=O)N1CCCC(C(=O)N2CCCC2c2ccc(F)c(F)c2)C1 (stereo not drawn)
The “% Inhibition” value of the first is lower: -7% for the first, 0% for the second.

Going from `COc1ccc(N2CCN(Cc3ccc(-c4ccccc4)cc3)CC2)cc1` to `COc1ccc(-[n+]2c(-c3ccc(-c4ccccc4)cc3)cn3c2COCC3)cc1`, the “% Inhibition” value rises from 5% to 58%.

Compared with `COc1ccc(-c2cn3cc(-c4ccccc4)c4c3n2CCCC4)cc1`, `O=C1CCC(C(=O)N2CCC[C@H]2c2ccncc2)=NN1c1ccccc1` is higher in “% Inhibition” value: -8% for the first, 67% for the second.

Going from `CN(C)c1noc(CN2CCc3c(F)cc(F)cc3C2)n1` to `CCCc1nc(CN2CCc3ccc(F)cc3C2)no1`, the “% Inhibition” value falls from 10% to -4%.

Compared with `O=C(Nc1cccc(Cl)c1)Nc1nnc2cccc(Cl)n12`, `CC=Cc1ccc(OCC(=O)Nc2cccc(NC(=O)Nc3ccccc3)c2)c(OC)c1` is lower in Z score: 2.03 for the first, 0.59 for the second.

First: Cc1csc(NC(=O)c2cc(-c3ccccc3)on2)n1
Second: Cc1cc(N2CC(OCc3ccccc3)C2)nc(Nc2cccc(O)c2)n1
The Z score of the first is higher: 1.01 for the first, -12.9 for the second.

Compared with `COc1cc2ccc1OCC(=O)N[C@@H](C)C(=O)N(C)CCCCN(C(=O)c1cc(Cl)cn1C)CCCNC2=O`, `COc1cccc(CN2C(=O)N[C@@](C)(C3CCN(C(=O)c4cccnc4OC)CC3)C2=O)c1OC` is lower in Z score: 3.05 for the first, -1.05 for the second.

Compared with `COCC1(CNC(=O)c2ccc(-c3ccncc3C)cc2)CCC1`, `COc1cc(C(=O)NCc2cccnc2)ccc1OCC(=O)Nc1cccc(C(F)(F)F)c1` is higher in Z score: -1 for the first, -0.33 for the second.

Going from `Cn1cc(N2C[C@@H](C(=O)NCC=Cc3cccnc3)CCC2=O)cn1` to `O=C1CC(C(=O)N2CCCC2c2ccncc2)CN1c1ccccc1` (stereo not drawn), the Z score rises from 0.63 to 1.05.

Compared with `Cn1c(C(=O)N2CC[C@H](N)C2)ccc1-c1cccc(Br)c1`, `Cn1c(C(=O)N2CC[C@H](N)C2)ccc1-c1ccccc1Br` is higher in Z score: -7.09 for the first, 0.05 for the second.

Going from `N[C@@H]1CCN(C(=O)c2cccnc2Oc2cccc(Br)c2)C1` to `O=C1CNC(C(=O)N2CCC[C@H]2c2ccncc2)=NN1c1ccccc1`, the Z score falls from 1.38 to -0.62.

Going from `CC1(C2CC2)CCN(C(=O)c2csnn2)CC1` to `Cc1nn(C)c(C)c1CC(=O)N1CCC2(CCC2)S(=O)(=O)CC1`, the Z score rises from -0.37 to 0.46.

Going from `Cc1ccsc1CN(Cc1ccccc1)C(=O)CN(C(=O)C1CCCC1)C1CCCCC1` to `Cc1cccc(CN(CC2CCN(C3Cc4ccccc4C3)CC2)C[C@H]2CCCO2)n1`, the Z score falls from 0.35 to 0.18.

Going from `CC(C)[C@H](NC(=O)c1cc(O)ccn1)C(=O)NC1CCCCC1` to `COc1ccc(CC(=O)N[C@H]2CCOC2)cc1OC`, the Z score falls from 0.48 to 0.14.

Compared with `COc1cc(C=C(C(=O)Nc2ccccc2F)C(=O)Nc2ccccc2F)ccc1OCC(=O)Nc1cccc(C(F)(F)F)c1`, `Cc1ccc(C)c(Cn2c(C(=O)Nc3ccccc3)cc3cc(NC(=O)c4ccco4)ccc32)c1` is lower in Z score: 1.63 for the first, -0.19 for the second.

Compared with `Cc1cc(NCc2csc(N(C)C)n2)nc(Nc2cccc(O)c2)n1`, `CCO[C@H]1CN(C)C[C@@H]1Nc1cc(C)nc(Nc2cccc(O)c2)n1` is higher in Z score: 0.61 for the first, 1.08 for the second.

First: Cc1cc(N2C[C@H]3CC[C@@H](C2)[C@H]3N(C)C)nc(Nc2cccc(O)c2)n1
Second: Cc1cc(N2CCOC[C@@H](O)C2)nc(Nc2cccc(O)c2)n1
The Z score of the first is lower: -8.01 for the first, 0.39 for the second.

Going from `O=C(c1nc2ccccc2[nH]1)N1CCN(c2ccccc2F)CC1` to `COc1ccc(-c2nn(-c3ccccc3F)cc2CN2CCOCC2)cc1`, the Z score rises from 0.23 to 3.28.

Going from `CCn1cc(-c2n[nH]cc2C(=O)N2CCN(CC(C)C)C(=O)C2)cn1` to `COc1nc(NCC2CCN(CC(C)C)CC2)ncc1F`, the Z score rises from -0.32 to 0.24.

First: COc1ccc(S(=O)(=O)N2CCOC[C@H](Oc3ccccc3)C2)cc1
Second: COc1ccc(-[n+]2c(-c3ccccc3)cn3c2CCC3)cc1
The Z score of the first is higher: -3.47 for the first, -11.37 for the second.

Going from `CCc1cnccc1NC(=O)CCCC1CCOCC1` to `CCN(Cc1csc(C)n1)C[C@H]1CCCCO1`, the Z score falls from 0.38 to -0.27.

Going from `C[C@]1(c2cnccn2)NC(=O)N(Cc2cc(F)ccc2OC(F)F)C1=O` to `COc1ccc(OC)c(CNc2cc[nH]n2)c1`, the Z score rises from 0.57 to 0.8.

Compared with `CC(C)c1ocnc1C(=O)NC[C@H]1[C@H](c2ccccc2)C1(F)F`, `COc1ccc2[nH]c3c(c2c1)CCN(C(=O)c1ccc(C)c(C)c1)[C@H]3COCc1ccccc1` is lower in Z score: 0.47 for the first, 0.02 for the second.

First: COc1ccc2[nH]c3c(c2c1)CCN(C(=O)c1ccc(C)c(C)c1)[C@@H]3c1ccccc1OC
Second: COc1ccc2[nH]c3c(c2c1)CCN(C(=O)c1cc(Cl)cc(Cl)c1)[C@@H]3c1ccccc1OC
The Z score of the first is lower: -11.27 for the first, 1.21 for the second.

Compared with `Cc1cccc(CN(Cc2cccc(C)n2)C[C@H]2CCCCO2)n1`, `COc1ccc(-c2cn3c(n2)CCC3)cc1` is higher in Z score: -9.86 for the first, 0.43 for the second.

Compared with `COc1nc(NC[C@H]2CCCN2C(C)C)ncc1F`, `COc1nc(NCC[C@H]2CCCCN2C)ncc1F` is higher in Z score: -12.06 for the first, -0.58 for the second.

First: Cc1ccc(NS(=O)(=O)c2cc(-c3nc(C)c(C)s3)sc2C)c(C)c1
Second: CN(C)c1noc(CN2CCc3ccc(F)cc3C2)n1
The Z score of the first is higher: 0.62 for the first, -2.97 for the second.

First: CC1CCN(C(=O)[C@H]2CCc3ncc(-c4ccc(F)cc4)n3C2)CC1
Second: NC(=O)N1CCCC(C(=O)N2CCCC2c2ccc(F)c(F)c2)C1 (stereo not drawn)
The Z score of the first is higher: 1.27 for the first, 0.02 for the second.

Going from `COc1ccc(N2CCN(Cc3ccc(-c4ccccc4)cc3)CC2)cc1` to `COc1ccc(-[n+]2c(-c3ccc(-c4ccccc4)cc3)cn3c2COCC3)cc1`, the Z score falls from -1 to -11.93.

First: COc1ccc(-c2cn3cc(-c4ccccc4)c4c3n2CCCC4)cc1
Second: O=C1CCC(C(=O)N2CCC[C@H]2c2ccncc2)=NN1c1ccccc1
The Z score of the first is lower: 1.46 for the first, 1.73 for the second.

Compared with `CN(C)c1noc(CN2CCc3c(F)cc(F)cc3C2)n1`, `CCCc1nc(CN2CCc3ccc(F)cc3C2)no1` is higher in Z score: -0.88 for the first, 0.53 for the second.
